# Of roughly 6,500 targets only a part is listed; those with a hit were picked by preference. About 2% of all pairs of compound and target were hits.
# Compound: COC(=O)C#Cc1ccccc1 [methyl 3-phenylpropiolate]
# Experiment: log2 ratio of iodoacetamide-alkyne labeling of the cysteine site, DMSO over compound (competition); higher = stronger covalent engagement of the cysteine by the compound, active = 1 or more
# Details: 500 µM; treatment time 1 h; system: HEK293T cell lysate
# How it was run: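 HEK293T lysate at 2 mg/mL was treated with vehicle or electrophile (500 µM) for 1 h at ambient temperature, then labelled with iodoacetamide alkyne (1 h), clicked to sCIP-TMT reagents, pooled, digested with trypsin overnight at 37 °C, enriched on streptavidin and eluted with acid. Peptides were analysed by Orbitrap Eclipse LC-MS/MS with FAIMS and quantified in FragPipe, using duplicate channels and three replicates, with cysteines quantified in only one replicate excluded. The log2 competition ratio for each cysteine is the mean control-channel reporter intensity divided by the mean compound-channel reporter intensity.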
# Chain of UniProt Q14204 (Q14204 whole entry, looked up): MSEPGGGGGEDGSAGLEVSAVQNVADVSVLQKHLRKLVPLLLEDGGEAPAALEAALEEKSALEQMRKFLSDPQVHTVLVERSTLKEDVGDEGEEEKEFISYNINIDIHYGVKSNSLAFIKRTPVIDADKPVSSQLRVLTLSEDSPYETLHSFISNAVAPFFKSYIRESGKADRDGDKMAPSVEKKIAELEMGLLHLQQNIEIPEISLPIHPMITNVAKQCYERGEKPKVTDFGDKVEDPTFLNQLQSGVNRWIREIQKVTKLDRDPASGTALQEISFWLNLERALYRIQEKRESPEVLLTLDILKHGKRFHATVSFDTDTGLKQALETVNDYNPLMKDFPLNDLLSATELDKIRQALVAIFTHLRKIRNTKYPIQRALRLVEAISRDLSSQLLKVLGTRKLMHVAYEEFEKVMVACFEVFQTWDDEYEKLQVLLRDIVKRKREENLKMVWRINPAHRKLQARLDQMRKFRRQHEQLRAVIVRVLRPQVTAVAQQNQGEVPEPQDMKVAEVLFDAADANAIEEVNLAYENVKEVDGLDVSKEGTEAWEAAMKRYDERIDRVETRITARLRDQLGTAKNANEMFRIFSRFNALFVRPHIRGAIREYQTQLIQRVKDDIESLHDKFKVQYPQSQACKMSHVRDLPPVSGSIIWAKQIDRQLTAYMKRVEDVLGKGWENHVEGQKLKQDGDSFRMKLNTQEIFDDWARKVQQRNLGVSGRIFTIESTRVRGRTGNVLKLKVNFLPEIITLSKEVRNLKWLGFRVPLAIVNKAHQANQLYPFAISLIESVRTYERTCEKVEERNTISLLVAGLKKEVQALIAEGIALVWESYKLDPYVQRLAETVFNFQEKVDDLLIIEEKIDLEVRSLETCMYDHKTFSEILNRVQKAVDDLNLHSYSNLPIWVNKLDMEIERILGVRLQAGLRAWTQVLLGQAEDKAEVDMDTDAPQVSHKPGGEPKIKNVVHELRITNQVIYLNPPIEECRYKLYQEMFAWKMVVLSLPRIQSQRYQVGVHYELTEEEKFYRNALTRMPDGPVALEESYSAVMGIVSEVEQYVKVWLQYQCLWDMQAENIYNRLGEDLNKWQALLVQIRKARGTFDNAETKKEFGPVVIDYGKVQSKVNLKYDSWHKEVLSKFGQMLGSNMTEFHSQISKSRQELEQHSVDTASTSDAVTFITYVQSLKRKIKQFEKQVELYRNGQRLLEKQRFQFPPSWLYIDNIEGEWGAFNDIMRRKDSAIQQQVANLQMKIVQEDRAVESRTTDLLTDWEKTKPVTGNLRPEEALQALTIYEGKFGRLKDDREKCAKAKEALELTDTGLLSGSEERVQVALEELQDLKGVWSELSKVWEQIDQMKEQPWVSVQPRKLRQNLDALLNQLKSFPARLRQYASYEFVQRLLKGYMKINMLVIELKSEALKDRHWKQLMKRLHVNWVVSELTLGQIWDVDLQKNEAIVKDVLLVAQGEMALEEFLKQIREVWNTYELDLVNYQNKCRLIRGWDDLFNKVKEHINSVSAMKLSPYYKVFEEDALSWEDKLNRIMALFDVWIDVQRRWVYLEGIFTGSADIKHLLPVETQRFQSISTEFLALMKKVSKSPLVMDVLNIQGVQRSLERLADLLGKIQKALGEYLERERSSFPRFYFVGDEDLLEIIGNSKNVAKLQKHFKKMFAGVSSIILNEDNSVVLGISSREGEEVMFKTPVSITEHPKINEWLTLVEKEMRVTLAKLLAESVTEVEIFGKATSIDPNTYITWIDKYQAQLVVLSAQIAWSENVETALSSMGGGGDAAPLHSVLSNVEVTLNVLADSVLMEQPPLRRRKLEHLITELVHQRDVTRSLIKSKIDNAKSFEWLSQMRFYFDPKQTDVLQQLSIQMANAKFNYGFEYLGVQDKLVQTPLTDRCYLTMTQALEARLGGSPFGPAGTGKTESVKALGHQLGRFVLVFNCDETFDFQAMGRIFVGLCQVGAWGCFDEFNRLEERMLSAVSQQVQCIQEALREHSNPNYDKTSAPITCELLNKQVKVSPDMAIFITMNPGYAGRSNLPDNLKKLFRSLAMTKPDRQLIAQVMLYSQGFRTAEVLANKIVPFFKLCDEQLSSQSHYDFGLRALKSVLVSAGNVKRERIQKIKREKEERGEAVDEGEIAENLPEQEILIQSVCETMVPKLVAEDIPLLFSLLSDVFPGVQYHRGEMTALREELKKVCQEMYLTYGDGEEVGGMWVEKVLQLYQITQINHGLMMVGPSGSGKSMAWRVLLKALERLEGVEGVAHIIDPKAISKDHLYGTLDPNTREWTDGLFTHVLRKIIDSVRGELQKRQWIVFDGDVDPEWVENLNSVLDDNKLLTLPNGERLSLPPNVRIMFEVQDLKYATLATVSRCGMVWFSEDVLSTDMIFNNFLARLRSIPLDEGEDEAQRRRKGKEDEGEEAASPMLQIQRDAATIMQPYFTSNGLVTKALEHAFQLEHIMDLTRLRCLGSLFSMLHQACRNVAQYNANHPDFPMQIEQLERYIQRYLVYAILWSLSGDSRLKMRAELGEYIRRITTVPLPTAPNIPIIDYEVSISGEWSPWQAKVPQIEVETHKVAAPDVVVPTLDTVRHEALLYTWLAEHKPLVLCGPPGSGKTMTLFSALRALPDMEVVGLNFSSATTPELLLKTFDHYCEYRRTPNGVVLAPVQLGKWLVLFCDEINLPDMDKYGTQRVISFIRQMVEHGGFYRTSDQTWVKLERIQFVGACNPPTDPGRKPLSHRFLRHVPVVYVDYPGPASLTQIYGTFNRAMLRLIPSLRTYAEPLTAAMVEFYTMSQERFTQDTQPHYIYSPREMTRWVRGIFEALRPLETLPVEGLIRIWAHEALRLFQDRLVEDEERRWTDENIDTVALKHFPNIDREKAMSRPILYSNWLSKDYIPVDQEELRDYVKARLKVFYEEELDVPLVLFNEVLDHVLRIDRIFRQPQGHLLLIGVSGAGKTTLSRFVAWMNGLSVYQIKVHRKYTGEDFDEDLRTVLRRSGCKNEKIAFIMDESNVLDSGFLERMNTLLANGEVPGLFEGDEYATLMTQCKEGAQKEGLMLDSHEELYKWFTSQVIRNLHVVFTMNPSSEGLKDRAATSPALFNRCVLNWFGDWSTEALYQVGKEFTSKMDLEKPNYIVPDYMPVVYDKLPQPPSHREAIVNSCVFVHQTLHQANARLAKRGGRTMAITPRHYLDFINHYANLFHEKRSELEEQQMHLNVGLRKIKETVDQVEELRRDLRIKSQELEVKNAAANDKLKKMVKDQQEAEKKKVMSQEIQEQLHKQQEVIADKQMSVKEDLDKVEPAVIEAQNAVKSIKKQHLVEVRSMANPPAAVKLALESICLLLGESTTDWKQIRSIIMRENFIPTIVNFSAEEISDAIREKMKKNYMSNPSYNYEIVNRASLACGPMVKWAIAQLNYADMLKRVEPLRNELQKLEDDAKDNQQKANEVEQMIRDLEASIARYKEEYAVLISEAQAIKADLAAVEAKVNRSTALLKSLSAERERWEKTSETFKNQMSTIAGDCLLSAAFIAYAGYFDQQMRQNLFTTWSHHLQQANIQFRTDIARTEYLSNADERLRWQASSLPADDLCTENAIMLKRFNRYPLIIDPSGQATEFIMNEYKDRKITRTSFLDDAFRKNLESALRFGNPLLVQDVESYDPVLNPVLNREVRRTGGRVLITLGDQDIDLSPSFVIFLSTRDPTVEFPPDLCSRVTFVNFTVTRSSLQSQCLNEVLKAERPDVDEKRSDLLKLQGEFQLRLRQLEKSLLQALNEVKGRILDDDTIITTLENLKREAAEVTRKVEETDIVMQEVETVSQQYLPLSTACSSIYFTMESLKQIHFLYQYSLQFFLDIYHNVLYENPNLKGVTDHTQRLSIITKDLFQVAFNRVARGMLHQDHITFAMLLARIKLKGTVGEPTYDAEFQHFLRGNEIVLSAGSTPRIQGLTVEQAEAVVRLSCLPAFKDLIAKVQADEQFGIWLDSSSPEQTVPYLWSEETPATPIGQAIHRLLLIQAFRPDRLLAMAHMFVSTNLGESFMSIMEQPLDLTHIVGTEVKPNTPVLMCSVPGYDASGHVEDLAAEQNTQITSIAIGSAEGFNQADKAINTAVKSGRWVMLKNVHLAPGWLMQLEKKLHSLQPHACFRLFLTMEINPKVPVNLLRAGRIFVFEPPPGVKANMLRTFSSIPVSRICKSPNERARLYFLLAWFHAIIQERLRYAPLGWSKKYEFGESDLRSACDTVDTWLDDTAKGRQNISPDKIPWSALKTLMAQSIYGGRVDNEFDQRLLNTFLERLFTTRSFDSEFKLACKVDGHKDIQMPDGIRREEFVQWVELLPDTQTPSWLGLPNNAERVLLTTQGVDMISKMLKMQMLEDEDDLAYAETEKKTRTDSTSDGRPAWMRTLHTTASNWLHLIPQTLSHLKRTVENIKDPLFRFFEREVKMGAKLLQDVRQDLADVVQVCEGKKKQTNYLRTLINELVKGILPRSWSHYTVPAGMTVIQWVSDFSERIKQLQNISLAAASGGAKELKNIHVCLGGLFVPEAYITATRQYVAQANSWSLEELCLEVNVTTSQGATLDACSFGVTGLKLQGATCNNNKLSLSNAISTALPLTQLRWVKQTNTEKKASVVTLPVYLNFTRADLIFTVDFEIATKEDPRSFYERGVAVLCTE
# Chain of UniProt P56589 (P56589 whole entry, looked up): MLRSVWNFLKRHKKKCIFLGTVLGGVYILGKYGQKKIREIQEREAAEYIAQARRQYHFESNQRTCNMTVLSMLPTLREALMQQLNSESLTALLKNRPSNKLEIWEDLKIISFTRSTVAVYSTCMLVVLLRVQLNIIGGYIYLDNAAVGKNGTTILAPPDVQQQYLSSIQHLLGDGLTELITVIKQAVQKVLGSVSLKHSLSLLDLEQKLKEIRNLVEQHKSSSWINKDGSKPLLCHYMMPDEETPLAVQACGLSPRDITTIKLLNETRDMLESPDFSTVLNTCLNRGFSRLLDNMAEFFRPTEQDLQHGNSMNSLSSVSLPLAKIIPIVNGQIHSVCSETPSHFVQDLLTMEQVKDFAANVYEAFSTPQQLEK
# Chain of UniProt Q16718 (Q16718 whole entry): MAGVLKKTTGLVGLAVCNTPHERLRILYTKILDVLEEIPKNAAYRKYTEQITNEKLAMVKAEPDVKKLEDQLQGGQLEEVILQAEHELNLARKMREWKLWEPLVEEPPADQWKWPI
row,Target,log2 ratio of iodoacetamide-alkyne labeling
1,ERCC6L C356 (UniProt Q2NKX8),0.193 (inactive)
2,UniProt P78527_C1904,0.286 (inactive)
3,YARS C250 (UniProt P54577),0.0441 (inactive)
4,UniProt Q08170_C115,-0.0754 (inactive)
5,PPP5C C77 (UniProt P53041),0.135 (inactive)
6,UniProt Q16512_C602,0.0536 (inactive)
7,TBCE C371 (UniProt Q15813),0.185 (inactive)
8,UniProt Q13242_C138,0.112 (inactive)
9,CHAF1A C190 (UniProt Q13111),1.08 (active)
10,ETFDH C561 (UniProt Q16134),0.595 (inactive)
11,UniProt Q13247_C121,-0.0624 (inactive)
12,DYNC1H1 C3147 (UniProt Q14204),0.433 (inactive)
13,UniProt P62330_C155,0.452 (inactive)
14,EFTUD2 C144 (UniProt Q15029),0.297 (inactive)
15,GANAB C423 (UniProt Q14697),0.019 (inactive)
16,AKAP13 C683 (UniProt Q12802),0.255 (inactive)
17,PPA1 C274 (UniProt Q15181),0.425 (inactive)
18,SAFB C404 (UniProt Q15424),1.14 (active)

row,Target,log2 ratio of iodoacetamide-alkyne labeling
1,UniProt Q13247_C61,-0.0753 (inactive)
2,DIP2A C6 (UniProt Q14689),1.75 (active)
3,GEMIN4 C382 (UniProt P57678),0.0965 (inactive)
4,EEF1A2 C326 (UniProt Q05639),0.25 (inactive)
5,NDUFA5 C17 (UniProt Q16718),0.144 (inactive)
6,UniProt Q14574_C804,0.812 (inactive)
7,UniProt Q00341_C683,-0.0455 (inactive)
8,FHL3 C150 (UniProt Q13643),0.146 (inactive)
9,UniProt P60842_C134,0.0481 (inactive)
10,DDX39B C198 (UniProt Q13838),-0.129 (inactive)
11,LGALS3BP C489 (UniProt Q08380),1.72 (active)
12,PPP5C C11 (UniProt P53041),0.16 (inactive)
13,GEN1 C668 (UniProt Q17RS7),0.0186 (inactive)
14,PAFAH1B3 C55 (UniProt Q15102),0.0597 (inactive)
15,PEX3 C65 (UniProt P56589),0.385 (inactive)
16,SMC1A C987 (UniProt Q14683),0.473 (inactive)
17,UniProt P68431_C111,0.142 (inactive)

# From the supplement of paper PMC11006884
